Measurements published in the antibiotic and cytotoxicity screens of Wong et al. (2023).
The campaign covered roughly 39,000 compounds. About 1,500 (3.8%) were called active. Shown is part of a subset that was picked to be rich in actives.

tested on: HSkMC (human skeletal muscle cells); assay: cytotoxicity call (relative viability < 0.9); details: 10 µM

SMILES | cytotoxicity call
CC1CCC2(OC1)OC1CC3C4CCC5CC(O)CCC5(C)C4CCC3(C)C1C2C (stereo unspecified) | inactive
Cc1ccc(S(=O)(=O)Nc2ccc3c(c2)C(=O)N([C@H](C)CO)C[C@@H](C)[C@@H](CN(C)Cc2ccc(-c4ccccc4)cc2)O3)cc1 | active
CC(C)C(=O)NCc1nnnn1-c1ccccc1 | inactive
C[C@H](CO)N1C[C@H](C)[C@@H](CN(C)Cc2ccc(C(F)(F)F)cc2)Oc2ccc(NC(=O)Nc3ccc(C(F)(F)F)cc3)cc2C1=O | inactive
C[C@@H]1CN([C@H](C)CO)C(=O)c2cccc(NC(=O)Nc3ccc(C(F)(F)F)cc3)c2O[C@@H]1CN(C)Cc1ccc(Cl)c(Cl)c1 | active
COc1ccc(S(=O)(=O)N(C)C[C@H]2OCc3cnnn3CCCC(=O)N([C@@H](C)CO)C[C@@H]2C)cc1 | inactive
COc1ccc(CN(C)C[C@@H]2OCCCC[C@@H](C)Oc3ccc(NC(=O)Nc4ccc(C(F)(F)F)cc4)cc3C(=O)N([C@H](C)CO)C[C@H]2C)cc1 | active
C[C@H](CO)N1C[C@H](C)[C@H](CN(C)Cc2ccc(Cl)c(Cl)c2)OCCCC[C@H](C)Oc2ccc(NS(=O)(=O)c3ccc(F)cc3)cc2C1=O | active
C[C@@H]1CN([C@@H](C)CO)C(=O)Cc2cc(NC(=O)Nc3ccc(C(F)(F)F)cc3)ccc2O[C@H]1CN(C)Cc1ccc2c(c1)OCO2 | inactive
N[C@H]1CCN(c2ccc(C(F)(F)F)cn2)C1 | inactive
COc1ccc(NC(=O)N(C)C[C@@H]2Oc3c(NS(C)(=O)=O)cccc3C(=O)N([C@@H](C)CO)C[C@H]2C)cc1 | inactive
C[C@H](CO)N1C[C@H](C)[C@@H](CN(C)Cc2ccc(C(F)(F)F)cc2)Oc2ccc(NC(=O)Cc3cn(C)c4ccccc34)cc2C1=O | inactive
COc1ccc(NC(=O)Nc2ccc3c(c2)C(=O)N([C@H](C)CO)C[C@@H](C)[C@H](CN(C)C(=O)Nc2cccc4ccccc24)O3)cc1 | inactive
Cc1ccc(O)c(C(C)(C)C)c1 | inactive
C[C@@H]1CN([C@H](C)CO)C(=O)c2cc(NC(=O)Nc3ccccc3)ccc2O[C@@H](C)CCCCO[C@@H]1CN(C)Cc1ccc(C(F)(F)F)cc1 | inactive
Cc1nnnn1CC(=O)Nc1ccc(F)cc1 | inactive
COc1ccc(NC(=O)N(C)C[C@@H]2OCCCC[C@@H](C)Oc3ccc(NC(=O)Nc4ccc(F)cc4)cc3C(=O)N([C@H](C)CO)C[C@@H]2C)cc1 | inactive
Cc1cc(C(=O)Nc2cccc3c2O[C@H](CN(C)Cc2ccncc2)[C@H](C)CN([C@H](C)CO)C3=O)n(C)n1 | inactive
COc1ccc(S(=O)(=O)N(C)C[C@H]2OCCCC[C@@H](C)Oc3ccc(NC(=O)Nc4ccc(C(F)(F)F)cc4)cc3C(=O)N([C@@H](C)CO)C[C@H]2C)cc1 | active
C[C@@H]1CN([C@@H](C)CO)C(=O)Cc2cc(NC(=O)CCN3CCOCC3)ccc2O[C@H]1CN(C)Cc1ccccc1 | inactive

SMILES | cytotoxicity call
Cc1cc(Cl)cc2sc(N(Cc3ccccn3)C(=O)c3ccc(S(=O)(=O)N4CCCC4)cc3)nc12 | inactive
Cn1cncc1CN1CCO[C@]2(COCCN(S(C)(=O)=O)C2)C1 | inactive
C=CCC1C=C(C)CC(C)CC(OC)C2OC(O)(C(=O)C(=O)N3CCCCC3C(=O)OC(C(C)=CC3CCC(O)C(OC)C3)C(C)C(O)CC1=O)C(C)CC2OC (stereo unspecified) | inactive
C[C@H]1CN([C@@H](C)CO)C(=O)c2cccc(NC(=O)c3ccc(-c4nccs4)cc3)c2O[C@H]1CN(C)Cc1ccc(Cl)c(Cl)c1 | inactive
Cc1ccc(S(=O)(=O)Nc2ccc3c(c2)C(=O)N([C@@H](C)CO)C[C@@H](C)[C@H](CN(C)C(=O)Nc2ccc(F)cc2)OCCCC[C@@H](C)O3)cc1 | inactive
COc1ccc(NC(=O)Nc2ccc3c(c2)C(=O)N([C@H](C)CO)C[C@@H](C)[C@H](CN(C)Cc2ccc(C(F)(F)F)cc2)OCCCC[C@H](C)O3)cc1 | inactive
COc1ccc(NC(=O)Nc2cccc3c2O[C@@H](CN(C)Cc2ccc(Cl)c(Cl)c2)[C@H](C)CN([C@H](C)CO)C3=O)cc1 | inactive
C[C@@H]1CN([C@@H](C)CO)C(=O)c2cc(NC(=O)Cn3cnnn3)ccc2O[C@@H]1CN(C)Cc1ccc(Cl)c(Cl)c1 | inactive
C[C@H](CO)N1C[C@H](C)[C@H](CN(C)Cc2ccc(Cl)c(Cl)c2)Oc2ccc(NS(=O)(=O)c3ccc(Cl)cc3)cc2C1=O | active
COc1ccc(S(=O)(=O)Nc2ccc3c(c2)C(=O)N([C@@H](C)CO)C[C@H](C)[C@H](CN(C)Cc2ccc(Cl)c(Cl)c2)O3)cc1 | inactive
C=C/C=C/[C@@H]1C(=C)CN([C@@H](Cc2ccccc2)C(=O)OC)[C@H]1[C@@H](O)CCn1cc(CCC(=O)NO)nn1 | inactive
Cl.Clc1ccc2c(c1)CCc1cccnc1C2=C1CCNCC1 | inactive
Cc1ccc(S(=O)(=O)Nc2ccc3c(c2)CC(=O)N([C@@H](C)CO)C[C@@H](C)[C@H](CN(C)Cc2ccc(Oc4ccccc4)cc2)O3)cc1 | inactive
C[C@@H]1CN([C@H](C)CO)C(=O)c2cc(NC(=O)CCCCCC(=O)Nc3ccccc3N)ccc2O[C@H]1CN(C)Cc1ccc(-c2ccccc2)cc1 | active
C[C@@H]1CN([C@H](C)CO)C(=O)Cc2cc(NC(=O)Nc3ccc(F)cc3)ccc2O[C@H]1CN(C)C(=O)Nc1ccc(C(F)(F)F)cc1 | inactive
C[C@@H]1CCCCO[C@@H](CN(C)C(=O)Nc2cccc3ccccc23)[C@H](C)CN([C@H](C)CO)C(=O)c2cc(NS(=O)(=O)c3cn(C)cn3)ccc2O1 | inactive
C[C@@H]1CN([C@H](C)CO)C(=O)c2cccc(NC(=O)c3ccc(-c4nccs4)cc3)c2O[C@@H]1CN(C)Cc1ccc(Cl)c(Cl)c1 | inactive
COc1cccc(NC(=O)N(C)C[C@H]2Oc3ncc(C#Cc4cccnc4)cc3C(=O)N([C@@H](C)CO)C[C@@H]2C)c1 | inactive
C[C@H]1CN([C@@H](C)CO)C(=O)c2cccc(NC(=O)Nc3ccccc3)c2O[C@@H]1CN(C)Cc1ccc(C(F)(F)F)cc1 | active
C[C@@H]1CN([C@@H](C)CO)C(=O)c2cc(NS(=O)(=O)c3cccs3)ccc2O[C@@H](C)CCCCO[C@@H]1CN(C)C(=O)Nc1ccccc1 | inactive
